Assay outcomes from PubChem BioAssay.
Lamin A splicing: modulators of lamin A splicing. HeLa LMNA splicing GFP/RFP minigene ratio, 48 h. 0.01% of 200,000 active. Potency, µM (doses to about 46.1 µM), inactives show at the top dose ratio change, negative = inhibition, actives largely listed as inhibitors. AID 1487; active = well fitted inhibition curve with a large enough effect in the signal ratio, with a control signal flat, not every such curve was filed as active; inconclusive = small, poorly fitted or top-dose-only effect, or effect the other way, or a change in a side signal; the % refers to the signal ratio
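S3 HeLa stable clones carrying a lamin A-EGFP splicing minigene plus DsRed2 were seeded at 600 cells/well in Opti-MEM with 2% FBS, pin-dosed and incubated 48 h at 37°C. Acumen cytometry (488 nm) gave the GFP/RFP total-intensity ratio.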
APE1 inh: inhibitors of human APE1 endonuclease; recombinant APE1, TAMRA/BHQ-2 abasic DNA cleavage fluorescence; Potency, µM (highest dose often 65.8 µM), for inactives: at the top dose activity change, negative = inhibition, hits mostly inhibitors; 0.35% of 350,000 active;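 also: plate controls were vehicle for no effect and reference inhibitor for full effect; nearly all actives have a fitted effect of over 55% in size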
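APE1 at 0.75 nM preincubated 15 min at room temperature with compound. Reaction then started with 50 nM double-stranded THF-abasic substrate labelled with TAMRA/BHQ-2, and 525/598 nm fluorescence read kinetically. Activity taken as third-minus-first read difference, normalized to DMSO and NSC13755 controls.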
GCN5L2 inh: GCN5L2 (KAT2A) acetyltransferase inhibition | Potency, µM (titrated, usually from 58.9 µM), for the others: at the highest dose activity change, negative = inhibition, actives largely listed as inhibitors | Q92830 | GCN5L2 HAT assay, ThioGlo1 CoA-SH fluorescence | AID 504327 | 0.21% of 390,000 active
Target sequence (Q92830 whole entry, looked up): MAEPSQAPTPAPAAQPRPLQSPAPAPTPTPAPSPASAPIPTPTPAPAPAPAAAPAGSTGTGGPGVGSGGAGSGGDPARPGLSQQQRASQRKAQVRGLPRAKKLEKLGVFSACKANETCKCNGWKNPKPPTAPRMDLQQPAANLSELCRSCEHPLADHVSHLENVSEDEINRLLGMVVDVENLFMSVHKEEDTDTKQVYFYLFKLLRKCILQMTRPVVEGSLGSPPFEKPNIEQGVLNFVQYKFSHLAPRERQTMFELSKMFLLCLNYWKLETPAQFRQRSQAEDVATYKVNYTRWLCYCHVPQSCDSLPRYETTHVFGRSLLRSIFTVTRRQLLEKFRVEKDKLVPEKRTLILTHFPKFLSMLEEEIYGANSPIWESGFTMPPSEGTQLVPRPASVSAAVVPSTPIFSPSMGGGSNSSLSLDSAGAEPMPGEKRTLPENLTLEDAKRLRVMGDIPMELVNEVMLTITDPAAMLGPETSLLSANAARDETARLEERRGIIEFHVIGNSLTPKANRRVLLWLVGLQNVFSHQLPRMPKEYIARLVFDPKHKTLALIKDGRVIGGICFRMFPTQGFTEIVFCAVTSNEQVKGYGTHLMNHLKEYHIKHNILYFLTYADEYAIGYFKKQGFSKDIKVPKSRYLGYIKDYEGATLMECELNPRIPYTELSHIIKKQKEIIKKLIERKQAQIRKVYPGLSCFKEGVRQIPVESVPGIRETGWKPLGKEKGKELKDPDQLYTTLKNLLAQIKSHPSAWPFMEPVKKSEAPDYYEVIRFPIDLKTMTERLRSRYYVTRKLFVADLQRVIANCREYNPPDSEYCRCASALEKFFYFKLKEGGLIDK
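Preincubate 20nM GCN5L2 with compound 15 min, RT → add 50uM ThioGlo1 + 75uM H3(1-25) + 70uM acetyl-CoA → read fluorescence 0 and 20 min. Primary qHTS; fluorescent artifacts likely.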
TDP1 block: blocks human tyrosyl-DNA phosphodiesterase 1; Q9NUW8; recombinant TDP1, AlphaScreen DNA substrate cleavage; Potency, µM (series often up to 130 µM), without a hit: at the top dose activity change, negative = inhibition, usual class: inhibitors; 0.28% of 350,000 active; AID 485290; also: nearly all actives have a fitted effect of over 40% in size
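Enzyme-compound mixtures sat 15 min at room temperature, followed by a 5 min reaction with 15 nM final substrate and 10 min with AlphaScreen beads. Recombinant human Tdp1 was used at 1 nM final.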
BLM helicase inh: inhibitors of human Bloom syndrome helicase BLM. P54132. recombinant BLM DNA unwinding, fluorescence dequenching. Potency, µM (series often up to 56.1 µM), for the others: top-dose activity change, negative = inhibition, most hits filed as inhibitors. 0.2% of 350,000 active. AID 2528;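 also: plate controls were vehicle for no effect and no enzyme for full effect; nearly all actives have a fitted effect of over 35% in size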
RECQ1 inh: RECQ1 (human) helicase inhibition; P46063; RECQ1 DNA unwinding, red fluorescence kinetic read; Potency, µM (top dose mostly 57.3 µM), for inactives: at the top dose activity, negative = inhibition, usual class: inhibitors; 0.54% of 240,000 active; AID 2549;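 also: plate controls were vehicle for no effect and no enzyme for full effect; nearly all actives have a fitted effect of over 30% in size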
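50 nM RECQ1T1 preincubated 15 min with compound in Tris pH 8.0 buffer with MgCl2, DTT, Tween-20 and 2.5 ug/ml poly(dI-dC); started with 200 nM TAMRA/BHQ-2 forked duplex and 2 mM ATP. Unwinding read as fluorescence (525/598 nm), two reads 2 h apart.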
Starred values were filed as active, the others as inactive; i = inactive; ? = inconclusive; / = no result given; [ ] = remark or other dose. Rows were chosen to be rich in hits. Some 0.9% of all compounds tested hit in one or more screens of this group. Unless noted, calls follow the shape of the dose curve; as a rule, active = well fitted curve in the direction sought with a large enough effect; inconclusive = small, poorly fitted or top-dose-only effect, or another doubt; inactive = no such curve, though single readings can be large; an effect the other way counts as inactive or inconclusive. Unless noted, % is scaled to controls: 0 for no effect and ±100 for the full control effect; potency is read from the fitted curve at half-maximal effect.

SMILES	Lamin A splicing	APE1 inh	GCN5L2 inh	TDP1 block	BLM helicase inh	RECQ1 inh
Cc1cc(C)n(Cc2ccc(C(=O)N/N=C/c3ccc(-c4ccc([N+](=O)[O-])cc4)o3)o2)n1	/	2.67µM*	-19.6%	/	15.8µM*	/
C[N+]12CCCC[C@@H]1CCC(=C(c1cccs1)c1cccs1)C2 (some centres not stated)	/	/	6.2%	/	-11.1%	/
COc1ccc(-c2nc3ccc(NC(C)=O)cc3c(=O)n2Cc2cccc(Cl)c2)cc1COc1ccc(NC(C)=O)cc1	/	/	/	-9.1%	/	/
O=C(O)COc1ccc2c(c1)O/C(=C\c1ccco1)C2=O	/	13.4µM*	-16.5%	/	-9.1%	/
C=CCn1c(=O)[nH]c2cc(C(=O)N3CCN(c4cccc(Cl)c4)CC3)ccc2c1=O	?	-8.8%	-18.5%	4.9%	-11.7%	-5.9%
C#Cc1nc(Nc2cccc(Cl)c2)nc(NC2CCCC2)n1	/	/	/	-2.1%	/	/
Cc1ccc2c(c1)c1c3n2CCN(C(=O)c2cccc(C(F)(F)F)c2)C3CCC1 (configuration not stated)	/	/	-14.1%	8.4%	-5.8%	/
COc1ccc(Cn2c3nc4ccccc4nc3c3c(=O)n(Cc4ccco4)c(C)nc32)cc1	?	?	?	31.6µM*	?	3.55µM*
CC1(C)C2CCC(C2)C1(C)N=C1OC(CCl)CS1 (configuration not stated)	/	-2.6%	-7.9%	-3.8%	4.47µM*	0.9%
COC(=O)/C(Cc1cc(Br)c(OC)c(Br)c1O)=N/O	/	-2.4%	/	7.5%	0.9%	i
C#CCOCCOCCOCCNc1nc(N2CCN(C(=O)[C@H](Cc3ccc(O)cc3)n3cc(CCO)nn3)CC2)nc(N2CCN(C(=O)[C@H](Cc3ccc(O)cc3)n3cc(CCO)nn3)CC2)n1	-8.6%	-9.2%	0.9%	-10.5%	-15.9%	31.6µM*
COc1ncccc1-c1nnn(-c2ccc(C)cc2)n1	/	2.1%	2.5%	7.7%	-2.3%	-3.5%
Cc1nc(SCc2ccc(O)c([N+](=O)[O-])c2)c([N+](=O)[O-])[nH]1	-17.1%[46 µM]	13.4%	14.1µM*	8.6%	-5.8%	-1.6%
Cc1cc(Br)ccc1NC(=O)CCSc1ccccc1	-5.2%	-5.3%	23.6%	-2.0%	-1.3%	-3.9%
CCC1CN(C(=O)N2CCC(C(=O)NCCc3cc(OC)ccc3OC)CC2)c2ccccc2O1 (configuration not stated)	-5.2%[46 µM]	/	-15.5%	6.5%	-6.2%	/
CCOC(=O)c1ccc2c(c1)C1C=CCC1C(C(=O)O)N2 (configuration not stated)	1.1%	?	20µM*	0.0%	28.2µM*	8.91µM*
CC(=O)N(C1=C(Cl)C(=O)c2ccccc2C1=O)C1CCCCC1	/	-6.5%	31.6µM*	/	-1.1%	-1.3%
O=C(CCNS(=O)(=O)c1cccc(Cl)c1)OCC(=O)N1CCN(C(=O)c2ccco2)CC1	/	-31.7%	0.4%	-5.5%[56.1 µM]	/	/
Cc1snc(SCC(=O)c2ccc([N+](=O)[O-])cc2)c1C#N	/	-7.6%	6.31µM*	11.4%	-9.5%	i
CC1(OC(=O)c2ccc(Cl)nc2)C(=O)C=C2C=C3CCCN3C=C2C1=O (configuration not stated)	2.5%[9.22 µM]	?	-22.6%	8.91µM*	-10.3%[12.4 µM]	?
CS(=O)(=O)c1ccc(C(=O)OCC#CCSc2nnc(-c3cccc4ccccc34)o2)cc1	/	/	/	-0.1%	/	/
Cc1cc(C)c2c(c1)C1C=CCC1C(C(=O)O)N2 (configuration not stated)	/	/	/	-8.2%	/	/
CC(C)(CS(=O)(=O)[O-])NC(=O)CC[N+](C)(C)CCO	2.9%	6.31µM*	-16.9%	-2.9%	14.1µM*	1.41µM*
COc1ccc(-c2nc3c(c4c2C[C@H](c2ccccc2)OC4)CN(S(=O)(=O)c2ccc(C#N)cc2)CC3)c(C)c1	?	5.3%[12.4 µM]	/	5.8%[21 µM]	-5.5%[12.4 µM]	-6.5%[11.5 µM]
